For 40 compounds, Potency results are on record in PubChem BioAssay (NCATS).

Structures are written as SMILES. Values without a mark were called inactive. No rule for the calls is given here.
Potency is read from the fitted curve at half-maximal effect.

The assay deals with HIV-1 nucleocapsid protein NCp7 (binding to TG oligonucleotide). In words: HIV Nucleocapsid (AID 346).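 Also: potency is for inhibitors that block NC binding and lower polarization.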 As to conditions: HIV-1 NC / fluorescein-TGTGTGTG probe, fluorescence polarization. The method in brief:
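HIV-1 NC (100 nM) binding to fluorescein-labelled ssDNA TG4xF (10 nM) in Hepes pH 7.5, 250mM NaCl, 1uM ZnCl2, TCEP and 2-mercaptoethanol; compounds pin-transferred, 1 hr room temperature, fluorescence polarization read on CCD imager.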
In general terms: Fluorescence polarisation rises when a labelled molecule tumbles more slowly, as on binding a larger partner.
In the case of `Clc1ccccc1-c1ccc2ncnc(N3CCNCC3)c2c1`, the Potency is over 20 µM.

Take `N#Cc1cccc(NC(=O)N2CCC3(CC2)CCN(C(=O)c2csnn2)CC3)c1`: the Potency is over 20 µM.

As for `CN(C)C(=O)c1ccc(-c2cncnc2NCc2ccccc2)cc1`, the Potency is over 20 µM.

Consider `CC(C)CN1CCC2(CC1)CCN(C(=O)c1cc(C(F)(F)F)cc(C(F)(F)F)c1)CC2`, for which the Potency is over 20 µM.

Consider `Cc1cccc(CNc2ccnc(-c3cccnc3)n2)c1`, for which the Potency was over 20 µM.

As for `CN(C)c1ncc2nc(CCc3ccccc3)c(=O)n(CCc3ccccc3)c2n1`, the Potency was over 20 µM.

As for `CN(C)c1ncc2nc(-c3cc(F)cc(F)c3)c(=O)n(C3CC3)c2n1`, the Potency was over 20 µM.

Regarding `CN(C)c1ncc2nc(-c3ccc(F)cc3)c(=O)n(C3CC3)c2n1`, the Potency was over 4 µM.

For `COCCn1c(=O)c(CCc2ccccc2)nc2cnc(OC)nc21`, the Potency is over 20 µM.

As to `COc1cccc(-c2ccc3ncnc(NCCN4CCOCC4)c3c2)c1`, the Potency is over 20 µM.

In the case of `COCCn1c(=O)c(C)nc2cnc(Oc3cccc(Cl)c3)nc21`, the Potency is over 4 µM.

Take `CC(C)NC(=O)N1CCCC2(CCN(C(=O)c3ccco3)CC2)C1`: the Potency is over 20 µM.

Regarding `N#Cc1cccc(-c2nc3cnc(N4CCNCC4)nc3n(C3CC3)c2=O)c1`, the Potency is over 20 µM.

Take `CS(=O)(=O)N1CCC2(CC1)CN(Cc1cc(C(F)(F)F)cc(C(F)(F)F)c1)C2`: the Potency was over 20 µM.

With `Cc1cnc(CNc2ccnc(-c3ccccc3CN(C)C)n2)cn1`, the Potency is over 20 µM.

For `Cc1cnc(CNc2ncnc3ccc(-c4cccc(NS(C)(=O)=O)c4)cc23)cn1`, the Potency was over 20 µM.

As to `CN(C)Cc1ccccc1-c1cncnc1NC1CC1`, the Potency is over 20 µM.

Consider `COc1ccc(C(=O)N2CCC[C@@]3(CCN(c4ccccc4)C3)C2)cc1`, for which the Potency was over 20 µM.

For `COc1ccc(Oc2ncc3nc(C)c(=O)n(Cc4cccc(OC)c4)c3n2)cc1`, the Potency was over 20 µM.

With `O=C(c1cc(C(F)(F)F)cc(C(F)(F)F)c1)N1CCC2(CCN(Cc3ccncc3)CC2)CC1`, the Potency is over 20 µM.

For `CS(=O)(=O)Nc1cccc(-c2nccc(NCc3ccccc3)n2)c1`, the Potency is over 20 µM.

In the case of `COC(=O)N1CCC2(CCCN(c3ncccn3)C2)CC1`, the Potency is over 20 µM.

With `O=C(Nc1ccccc1)N1CCCC2(CCN(C(=O)c3cc(C(F)(F)F)cc(C(F)(F)F)c3)CC2)C1`, the Potency was over 20 µM.

`COc1ccc(-c2nc3cncnc3n(-c3ccccc3)c2=O)cc1`: the Potency was over 20 µM.

`COc1cccc(-c2ccc3ncnc(N(C)Cc4ccco4)c3c2)c1`: the Potency was over 20 µM.

With `CCNc1ncc2nc(-c3cccs3)c(=O)n(C[C@H]3CCCO3)c2n1`, the Potency was over 20 µM.

With `CN(C)c1ccnc(-c2ccccc2C(F)(F)F)n1`, the Potency was over 20 µM.

Take `Cc1noc(C)c1C(=O)N1CCC2(CCCN(C(=O)Nc3cccc(C#N)c3)C2)CC1`: the Potency was over 20 µM.

Consider `N#CCCn1c(=O)c(CCc2ccccc2)nc2cnc(OCc3ccccc3)nc21`, for which the Potency was over 20 µM.

With `COc1ccc(Oc2ncc3nc(-c4cccs4)c(=O)n(Cc4cccc(OC)c4)c3n2)cc1`, the Potency is over 20 µM.

On to `COc1ccc(-n2c(=O)cnc3cnc(N4CCOCC4)nc32)cc1`, for which the Potency was over 20 µM.

Consider `Cc1nc2cnc(N(C)C)nc2n(C2CC2)c1=O`, for which the Potency is over 20 µM.

For `CS(=O)(=O)N1CCC[C@@]2(CCN(c3ncccn3)C2)C1`, the Potency was over 20 µM.

For the compound `O=C(c1cccc(F)c1)N1CCC2(CCCN(c3ccc(-c4ccccc4)cc3)C2)CC1`, the Potency was over 20 µM.

Take `COc1cccc(Cn2c(=O)c(-c3ccc(F)cc3)nc3cnc(OC)nc32)c1`: the Potency was over 20 µM.

As to `Cc1cnc(CNc2ccnc(-c3ccc(N(C)C)cc3)n2)cn1`, the Potency was over 20 µM.

For the compound `O=c1c(-c2cc(F)cc(F)c2)nc2cnc(N3CCOCC3)nc2n1C1CC1`, the Potency was over 20 µM.

With `COCCn1c(=O)cnc2cnc(OC)nc21`, the Potency was over 20 µM.

For `CNc1ncnc2ccc(-c3ccccc3CN(C)C)cc12`, the Potency is over 20 µM.

Regarding `COc1cccc(Cn2c(=O)c(C)nc3cnc(OC)nc32)c1`, the Potency was over 20 µM.
